In the supplement of paper PMC8387472:

Compound: S=c1nc[nH]c2nc[nH]c12 [6-Mercaptopurine (6-MP) Monohydrate]
Experiment: fraction of microhomology deletions among edited reads; higher = more MH deletions
Conditions: mESC; 2uM; 72 h treatment, harvest day 5

| Target | fraction of microhomology deletions among edited reads |
| --- | --- |
| 3.0 (DMSO control at this site: 1-bp insertion 0.109, MH deletion 0.149, edited 0.09) TGCTAGCGCCCCCACAAAGCGGACCAGCCAGCACTATAGGGAATAAGGCCAACTTGCACCC | 0.254 |
| 7.0 (DMSO control at this site: 1-bp insertion 0.128, MH deletion 0.374, edited 0.098) TACTCAACCGAGACCTACGCGAACCGAAATCGTATGCCGGTGCGCAAGCAGGGCTGGCGTC | 0.367 |
| 39.0 (DMSO control at this site: 1-bp insertion 0.328, MH deletion 0.371, edited 0.204) CTGCACAGTCACTTAGGATAGGAGAAGATGATGTATAGGGTTTAGTGGGAGATGTTGCAAG | 0.371 |
| 21.0 CGATTGAGAGTCAAACGGGCCAGAAAACTCCGGGAACGGGCCAGAAAACTCCGGGGCATGG | 0.165 |
| 25.0 (DMSO control at this site: 1-bp insertion 0.017, MH deletion 0.774, edited 0.143) GGGCCTGAATGGTGTGGACATCTACTCGCTGGTGAGCTGGTGACTGAAAACATTCAGTGGC | 0.694 |
| 27.0 CCAGAATTAGAACATATCATCTGGACCCTTTTCCATCTGGACCCTTTTCCAGCACACCCTG | 0.147 |
| 40.0 (DMSO control at this site: 1-bp insertion 0.072, MH deletion 0.192, edited 0.189) GCGAATCAACTGTTCAACAACAGCAGCAGCCACCTGGAGGACTACAGTGGCCTGTCCGTGT | 0.137 |
| 42.0 (DMSO control at this site: 1-bp insertion 0.145, MH deletion 0.655, edited 0.132) GGGCTAAACCTATGAGCACAGTAGAACTAAGGGTGGGTGGTGTAGCTAAAGAACTTGACCA | 0.567 |
| 28.0 (DMSO control at this site: 1-bp insertion 0.035, MH deletion 0.77, edited 0.142) TGGTTCTTCCTTTGTAGAGAGTGTTCATCTGGGAATCTGGGACTTGGATGAGACAATCATT | 0.693 |
| 2.0 (DMSO control at this site: 1-bp insertion 0.364, MH deletion 0.356, edited 0.125) GGTGCCCCCGAGACCTACGCGAACCGAAATCGATGTCCGGTGCGCAAGCAGGGCTGGCGTC | 0.321 |
| 4.0 (DMSO control at this site: 1-bp insertion 0.146, MH deletion 0.523, edited 0.125) ACGCCTTAGTGCACGAGTGACGGGATAATGTGGTCTCAGGTAATTGATAGGCTTCCAACTT | 0.463 |
| 46.0 TTAAGAGCAATGTTCACGCAACTTGAAATTATATCTGTGGTCTTCAAATTGTCTTTTGTCA | 0.33 |
| 31.0 (DMSO control at this site: 1-bp insertion 0.315, MH deletion 0.329, edited 0.026) ACCTCCACAGGCTGGGTGGCCCGGAGGCTGGGCGGCCCGGAGGCTGGGCTGGGCGAGTATC | 0.408 |
| 29.0 (DMSO control at this site: 1-bp insertion 0.084, MH deletion 0.745, edited 0.133) TTGATGAACTTCCTCTTCTTCTCATGTCTCCGGTCTCCGGTAGGCCACGTGCATGGCCACT | 0.633 |
| 8.0 GCATGCGTGTTTTGGGACAATGTAGTATACATTTGGGAGGCTCTCAGCTTTTCCCAATAAA | 0.00885 |
| 17.0 (DMSO control at this site: 1-bp insertion 0.112, MH deletion 0.348, edited 0.058) CCATAGCGCGATAAATATGACGGCTCATCCTGTATGACGGCTCATCCTGTATCAACTGTCC | 0.393 |
| 45.0 (DMSO control at this site: 1-bp insertion 0.017, MH deletion 0.666, edited 0.101) TTACACAGCATGAACTGCTAGGTGATGATGTCAGATTCGGTTTTACTAACTTCTCCAAAAA | 0.557 |
| 30.0 (DMSO control at this site: 1-bp insertion 0.074, MH deletion 0.67, edited 0.142) GAGCTGGCATGAGTATTTGTGCCACATGGCTCCCACATGGCTCCACATGCAAGTTTGAAAC | 0.57 |
| 44.0 (DMSO control at this site: 1-bp insertion 0.181, MH deletion 0.512, edited 0.123) ACACATACCTTCTTCGAGGCAGCCAGCATGATGAGACAGGTCTCCCACAAACACATCGTGT | 0.523 |
